From the supplement of paper PMC6897291 come the findings set out here.

The test system of the experiment is U-2932. Kind of experiment: growth inhibition by drug alone (1 - RLU/untreated control) (fraction); higher = stronger inhibition. To be noted: 177Lu-lilotomab satetraxetan 0 ug/ml. The procedure:
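U-2932 ABC-DLBCL cells were pretreated or not for 18 h with 1 ug/ml 177Lu-lilotomab satetraxetan (600 MBq/mg), washed and seeded (3000 cells/well) on 384-well plates pre-printed with the Selleck Cambridge Cancer Compound library. Viability was read by RealTime-Glo luminescence on days 3-6 after seeding. Effect = 1 - RLU/mean RLU of the 48 untreated no-drug control wells per plate; Bliss score = (M-E)/(1-Fa), with E the expected Bliss-additive effect.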

As for `N#CC(c1ccnc(NCCc2cccnc2)n1)c1nc2ccccc2s1` (stereo not given) [JNK Inhibitor V], the “growth inhibition by drug alone” value (10 nM, time (day): 3) was -0.0956; the “growth inhibition by drug alone” value (10 nM, time (day): 4) was -0.056; the “growth inhibition by drug alone” value (10 nM, time (day): 5) is -0.0395; the “growth inhibition by drug alone” value (10 nM, time (day): 6) was 0.0624; the “growth inhibition by drug alone” value (1000 nM, time (day): 3) is -0.154; the “growth inhibition by drug alone” value (1000 nM, time (day): 4) was -0.122. The “growth inhibition by drug alone” value is -0.116 (1000 nM, time (day): 5) and -0.143 (1000 nM, time (day): 6).
Regarding `CCCC(=O)[O-].[Na+]` [Sodium butyrate], the “growth inhibition by drug alone” value reads like this: (10 nM, time (day): 3) -0.0432; (10 nM, time (day): 4) -0.057; (10 nM, time (day): 5) -0.0778; (10 nM, time (day): 6) -0.0762; (1000 nM, time (day): 3) -0.0747; (1000 nM, time (day): 4) -0.0522. Moreover, the “growth inhibition by drug alone” value runs as follows: (1000 nM, time (day): 5) -0.0783; (1000 nM, time (day): 6) -0.149.
Consider `Cc1ccc(NC(=O)c2ccc(CN3CCN(C)CC3)cc2)cc1Nc1nccc(-c2cccnc2)n1` [Imatinib (Gleevec)], for which the “growth inhibition by drug alone” value is 0.114 (10 nM, time (day): 3); 0.0795 (10 nM, time (day): 4); 0.0573 (10 nM, time (day): 5); -0.108 (10 nM, time (day): 6); -0.0113 (1000 nM, time (day): 3); -0.0535 (1000 nM, time (day): 4). Besides, the “growth inhibition by drug alone” value is, setting by setting: (1000 nM, time (day): 5) -0.0116; (1000 nM, time (day): 6) -0.0612.
On to `Oc1nc(-c2ccc(C(F)(F)F)cc2)nc2c1CSCC2`, for which the “growth inhibition by drug alone” value runs as follows: (10 nM, time (day): 3) 0.0264; (10 nM, time (day): 4) 0.0499; (10 nM, time (day): 5) -0.0107; (10 nM, time (day): 6) -0.0367; (1000 nM, time (day): 3) 0.0107; (1000 nM, time (day): 4) 0.081. Also, the “growth inhibition by drug alone” value is 0.0386 (1000 nM, time (day): 5) and -0.0985 (1000 nM, time (day): 6).
`CO[C@@H](C(=O)N1Cc2[nH]nc(NC(=O)c3ccc(N4CCN(C)CC4)cc3)c2C1)c1ccccc1`: the “growth inhibition by drug alone” value is 0.0385 (10 nM, time (day): 3); -0.0423 (10 nM, time (day): 4); -0.0829 (10 nM, time (day): 5); -0.0542 (10 nM, time (day): 6); 0.206 (1000 nM, time (day): 3); 0.258 (1000 nM, time (day): 4). For the same molecule, the “growth inhibition by drug alone” value runs as follows: (1000 nM, time (day): 5) 0.259; (1000 nM, time (day): 6) 0.368.
